One assay deals with TAB109. In words: qHTS profiling for inhibitors of Plasmodium falciparum proliferation (AID 504749). Also: nearly all actives have a fitted effect of over 60% in size. Also: potency is read from the fitted curve at half-maximal effect. The following applies: P. falciparum in erythrocytes, SYBR Green DNA, 72 h; series mostly up to 28.7 µM. The procedure, abridged: (§1)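 In a 72 h erythrocytic culture (37 C, humidified, 5% CO2) at 2.5% hematocrit and 0.3% starting parasitemia, compounds were tested; SYBR Green I in detergent lysis buffer stained parasite DNA overnight.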
A general note: In qHTS, concentration-response curves come from the screen itself.

The next assay concerns TAB113. Described as above. Conditions: P. falciparum in erythrocytes, SYBR Green DNA, 72 h; series mostly up to 28.7 µM. The method in brief:
as §1

The test system of the next assay is TAB165. The assay is described as above. Conditions: P. falciparum in erythrocytes, SYBR Green DNA, 72 h; series mostly up to 28.7 µM. The method in brief: as §1
The next assay has as its system W2. Described as above. Conditions: P. falciparum in erythrocytes, SYBR Green DNA, 72 h; series mostly up to 28.7 µM. The method in brief:
as §1

Assay [1] relates to CRL-7250. In words: Cytotoxic Profiling of Annotated Libraries Using Quantitative High-Throughput Screening (AID 1296008). Also: nearly all actives have a fitted effect of over 60% in size. Also: potency is read from the fitted curve at half-maximal effect. As to max response: % is scaled to controls: 0 for no effect and ±100 for the full control effect. The following applies: Five cell lines viability, CellTiter-Glo ATP luminescence, 48-72 h; max response: stronger effect = lower value. The procedure, abridged: (§2)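 Cytotoxicity was measured as CellTiter-Glo ATP luminescence, read after 10 min at room temperature. Compound treatment of the cells lasted 48 or 72 hr at 37 degrees Celsius in a qHTS format.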
On the technique in general: Cellular ATP, detected with luciferase, serves as a proxy for viable cell number.

For another assay, the system named is HEK293. Described as above. Conditions: Five cell lines viability, CellTiter-Glo ATP luminescence, 48-72 h; max response: stronger effect = lower value. The procedure, abridged: as §2
Assay [2] has as its system HaCat. Described as above. Conditions: Five cell lines viability, CellTiter-Glo ATP luminescence, 48-72 h; max response: stronger effect = lower value. The procedure, abridged: as §2
The subject of another assay is KB-3-1. The assay is described as above. Conditions: Five cell lines viability, CellTiter-Glo ATP luminescence, 48-72 h; max response: stronger effect = lower value. The method in brief:
as §2

The subject of assay [3] is NIH3T3. Described as above. Conditions: Five cell lines viability, CellTiter-Glo ATP luminescence, 48-72 h; max response: stronger effect = lower value. The procedure, abridged:
as §2

The test system of a further assay is MCC-13. In words: qHTS assay to identify novel small-molecules to repurpose for Merkel cell carcinoma treatment (AID 1296009). Also: nearly all actives have a fitted effect of over 60% in size. Also: potency is read from the fitted curve at half-maximal effect. Conditions: MCC and control cell lines, CellTiter-Glo viability, 72 h; series mostly up to 46 µM. The procedure, abridged: (§3)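 Cell viability measured by CellTiter-Glo following 72 hr compound treatment at 37 degree celsius, with NPC and MIPE libraries tested in 8- and 11-point concentration series.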

The subject of the next assay is MKL-1. The assay is described as above. The following applies: MCC and control cell lines, CellTiter-Glo viability, 72 h; series mostly up to 46 µM. The procedure, abridged:
as §3

The next assay concerns MKL-2. The description is as above. The following applies: MCC and control cell lines, CellTiter-Glo viability, 72 h; series mostly up to 46 µM. The method in brief:
as §3

In assay [4] the test system is NIH3T3. The assay is described as above. The following applies: MCC and control cell lines, CellTiter-Glo viability, 72 h; at 44.8 µM (top of the series) unless noted. The procedure, abridged: as §3
The subject of another assay is UISO. Described as above. The following applies: MCC and control cell lines, CellTiter-Glo viability, 72 h; series mostly up to 46 µM. The method in brief: as §3
The test system of another assay is WaGa. Described as above. Conditions: MCC and control cell lines, CellTiter-Glo viability, 72 h; series mostly up to 46 µM. The method in brief: as §3
Another assay deals with C33A. The assay is described as follows: Primary qHTS to identify gynecologic anti-cancer compounds using libraries of approved drugs and bioactive compounds (AID 1345084). Also: % is scaled to controls: 0 for no effect and ±100 for the full control effect; nearly all actives have a fitted effect of over 55% in size. The following applies: Gynecologic cancer cell panel viability, ATPlite luminescence, 48 h; series mostly up to 57.5 µM. The method in brief:
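Measured: luminescence after ATPlite addition (15 min, RT). Exposure: 48 h, 37 C, 5% CO2.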

Assay [5] deals with HACAT. In words: qHTS assay to identify novel small-molecules to repurpose for Merkel cell carcinoma treatment (AID 1296009). Also: nearly all actives have a fitted effect of over 60% in size. Also: potency is read from the fitted curve at half-maximal effect. Conditions: MCC and control cell lines, CellTiter-Glo viability, 72 h; at 44.8 µM (top of the series) unless noted. The procedure, abridged:
as §3

The test system of a further assay is MCC-26. The description is as above. Conditions: MCC and control cell lines, CellTiter-Glo viability, 72 h; series mostly up to 46 µM. The procedure, abridged:
as §3

The test system of a further assay is HEK293T. Described as above. Conditions: MCC and control cell lines, CellTiter-Glo viability, 72 h; at 44.8 µM (top of the series). The method in brief:
as §3

The subject of assay [6] is CRL-7250. Described as above. The following applies: MCC and control cell lines, CellTiter-Glo viability, 72 h; series mostly up to 44.8 µM. The procedure, abridged:
as §3

Our source for the Potency, max response and outcome values is PubChem BioAssay (NCATS).

SMILES strings stand for the structures. Several values for one entry are separate records, joined by “and”; a condition that tells them apart may be missing. Identical values can stand only once. Records with an inconclusive call do not appear. Some compounds were tested as several samples or in several runs, with calls that do not always agree. Activity calls are given as the source filed them. Calls follow the shape of the dose curve; as a rule, active = well fitted curve in the direction sought with a large enough effect; inconclusive = small, poorly fitted or top-dose-only effect, or another doubt; inactive = no such curve, though single readings can be large; an effect the other way counts as inactive or inconclusive.

Consider `CC(=O)Nc1cc([As](=O)(O)O)ccc1O`, for which the Potency entry in the assay with TAB109, in the assay on TAB113, in the assay on TAB165, in the assay on W2, with MCC-13 and in the assay on MKL-1 was “inactive” each time. For the same molecule, the Potency entry with MKL-2, with UISO, in the assay on WaGa and in the assay with C33A was “inactive” in each case. In addition, the max response in the assay on CRL-7250 [1] was -3.67% (inactive); in the assay with HEK293, 2.5% (inactive); in the assay with HaCat [2], -14.2% (inactive); with KB-3-1 it was 5.7% (inactive). Moreover, the outcome in the assay with NIH3T3 [3] and in the assay with NIH3T3 [4] was inactive.
As to `Cc1ccc2c(c1)C1CN(C)CCC1N2` (stereo unspecified), the figures for the max response in the assay with CRL-7250 [1] and with KB-3-1 were -0.945% (inactive) and -4.81% (inactive), respectively. Further, the molecule was called inactive with HaCat [2] and with NIH3T3 [3]. In addition, the outcome in the assay with HACAT [5] and in the assay with NIH3T3 [4] was “inactive [at 17.4 µM]” throughout. Moreover, the Potency result with MCC-13, with MKL-1, with MKL-2, in the assay on UISO, in the assay on WaGa and in the assay with C33A was “inactive” each time.
As for `Oc1cccc2cccnc12`, the Potency result in the assay on TAB109, in the assay on TAB113, in the assay with TAB165, in the assay on W2, with MCC-13 and in the assay with C33A was “inactive” each time. In addition, the max response with CRL-7250 [1] was 3.76% (inactive); in the assay with HaCat [2] it was 4.28% (inactive); in the assay with KB-3-1 it was 22% (inactive) and 11.8% (inactive) and -4.11% (inactive); in the assay on NIH3T3 [3] it was 4.09% (inactive). Further, the Potency in the assay with NIH3T3 [3] is 19.3 µM (active); in the assay on MKL-1, 12.2 µM (active) and inactive; in the assay with MKL-2, 4.86 µM (active) and inactive; with UISO, 10.9 µM (active) and inactive; in the assay on WaGa it was 38.6 µM (active) and inactive.
On to `Cc1ncc(CNC(=O)N(CCCl)N=O)c(N)n1`, for which the Potency entry in the assay with TAB109, with TAB113, with TAB165, with W2, in the assay with MCC-13 and with MKL-1 was “inactive” throughout. For the same molecule, the Potency entry with MKL-2, in the assay on UISO, in the assay with WaGa and in the assay on C33A was “inactive” each time. Moreover, the max response with CRL-7250 [1] is 0.0102% (inactive); in the assay with HEK293 it was 2.72% (inactive); in the assay on KB-3-1 it was 2.09% (inactive); with NIH3T3 [3] it was -2.43% (inactive).
Regarding `CCCN1CCC[C@@H]2Cc3[nH]ncc3C[C@H]21`, the Potency entry with W2, in the assay with MCC-13, with MCC-26, in the assay on MKL-1, with MKL-2 and in the assay on UISO was “inactive” throughout. The Potency entry in the assay on WaGa and with C33A was “inactive” in each case. The figures for the max response in the assay on CRL-7250 [1], in the assay with HEK293 and in the assay on KB-3-1 were 4.64% (inactive), -0.855% (inactive) and -4.95% (inactive), respectively. For the same molecule, the call in the assay on NIH3T3 [3] and in the assay with NIH3T3 [4] was inactive.
Regarding `CC(CCc1ccccc1)NC(C)C(O)c1ccc(O)cc1` (stereo unspecified), the Potency entry in the assay with TAB113, with MCC-13, in the assay with MCC-26, with MKL-1, with MKL-2 and in the assay on UISO was “inactive” each time. Moreover, the Potency result in the assay with WaGa and in the assay with C33A was “inactive” each time. The Potency with W2 is 4.26 µM (active). Further, the max response in the assay with CRL-7250 [1] is -12.9% (inactive); with KB-3-1 it was -11.3% (inactive); in the assay with NIH3T3 [3], -21.3% (inactive). For the same molecule, the molecule was called inactive with HaCat [2] and in the assay on HACAT [5].
As to `CC1NCCOC1c1ccccc1` (stereo unspecified), the Potency entry in the assay with TAB109, with TAB113, with TAB165, in the assay on MCC-13, with MCC-26 and with MKL-1 was “inactive” throughout. Besides, the Potency result in the assay with MKL-2, in the assay on UISO, with WaGa and in the assay on C33A was “inactive” each time. The max response with CRL-7250 [1] is 1.98% (inactive); in the assay with KB-3-1, -11.6% (inactive); with NIH3T3 [3], 1.83% (inactive). In addition, the molecule was classed as inactive in the assay with HaCat [2], in the assay on HACAT [5] and in the assay on HEK293T.
Consider `CC(O)(CS(=O)(=O)c1ccc(F)cc1)C(=O)Nc1ccc(C#N)c(C(F)(F)F)c1` (stereo unspecified), for which the result with CRL-7250 [1], with HaCat [2], in the assay on NIH3T3 [3], with CRL-7250 [6], in the assay with HACAT [5] and in the assay with NIH3T3 [4] was inactive. Moreover, the max response was 4.8% (inactive) and -10.6% (inactive) with KB-3-1; 2.23% (inactive) with NIH3T3 [3]. Besides, the values for the Potency in the assay with MKL-2 and in the assay with WaGa were 4.18 µM (active) and 8.33 µM (active), respectively. For the same molecule, the Potency entry in the assay on C33A is “inactive”.
`Cc1cccc(C)c1NC1=NCCCS1`: the Potency result with TAB113, in the assay on MCC-13, in the assay with MCC-26, in the assay on MKL-1, in the assay on MKL-2 and in the assay on UISO was “inactive” throughout. In addition, the Potency result with WaGa and in the assay with C33A was “inactive” each time. The Potency in the assay with W2 was 4.26 µM (active). Further, the max response in the assay on CRL-7250 [1] was -7.18% (inactive); in the assay with HEK293, -6.53% (inactive); in the assay on HaCat [2] it was -7.27% (inactive); in the assay on KB-3-1, -1.86% (inactive); in the assay on NIH3T3 [3], 1% (inactive).
For the molecule `Cc1cc(SCc2sc(-c3ccc(C(F)(F)F)c(F)c3)nc2C)ccc1OCC(=O)O`, the call in the assay with CRL-7250 [1], in the assay on HaCat [2], in the assay on KB-3-1, with NIH3T3 [3], in the assay with CRL-7250 [6] and in the assay with HACAT [5] was inactive. The molecule was called inactive in the assay on HEK293T and in the assay on NIH3T3 [4]. In addition, the max response in the assay on KB-3-1 is -0.392% (inactive); in the assay with NIH3T3 [3], 3.63% (inactive). Moreover, the Potency entry in the assay on MCC-13, with MKL-1, in the assay on MKL-2, in the assay with UISO, in the assay with WaGa and with C33A was “inactive” each time.
For `CN(C)CCc1ccc(O)cc1`, the Potency entry with TAB109, in the assay with TAB113, with TAB165, with W2, in the assay on MCC-13 and in the assay with MCC-26 was “inactive” throughout. Moreover, the Potency entry in the assay with MKL-1, with MKL-2, with UISO, in the assay on WaGa and with C33A was “inactive” in each case. The max response with CRL-7250 [1] is -1.07% (inactive) and -0.797% (inactive); in the assay on HaCat [2] it was 3.93% (inactive); in the assay on KB-3-1 it was -1.4% (inactive) and 4.63% (inactive); in the assay with NIH3T3 [3], -1.51% (inactive) and -2.46% (inactive). For the same molecule, the call in the assay with HaCat [2], with HACAT [5] and with HEK293T was inactive.
Regarding `FC(F)(F)c1cccc(C2=CCN(CCc3ccc4ccccc4c3)CC2)c1`, the Potency result in the assay on TAB113, in the assay with TAB165, in the assay on W2, in the assay with MCC-13, with MCC-26 and with MKL-1 was “inactive” in each case. Also, the Potency result in the assay with MKL-2, with UISO, in the assay with WaGa and in the assay on C33A was “inactive” each time. The max response is -12.8% (inactive) in the assay on CRL-7250 [1] and -4.6% (inactive) in the assay on KB-3-1. In addition, the result with HaCat [2], in the assay with NIH3T3 [3], with HACAT [5], in the assay with HEK293T and in the assay on NIH3T3 [4] was inactive.
